# The list shows a part of the results. Unmarked numbers belong to inactive results.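 Rule for the calls: active = inhibition averaging 50% or more, tested at 20 µM; inactive = the rest.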
# Tested on: diaphorase (Clostridium kluyveri)
# Assay: C. kluyveri diaphorase inhibition, resazurin coupling – biochemical, fluorescence intensity, 30 µM NADPH, counter-screen for P. falciparum G6PD inhibitor project, confirmation (AID 504863);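 note: 0% = DMSO with enzyme and 100% = DMSO wells lacking diaphorase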
# Details: Diaphorase/resazurin coupled assay, resorufin fluorescence, at 20 µM, stronger effect = higher value
smiles,measurement,value
O=C1NC(=O)N(c2ccccc2)C(=O)/C1=C/c1ccc([N+](=O)[O-])s1,inhibition,20.5%
